Each structure is given as a SMILES string. About 800 (1.6%) of roughly 50,000 compounds showed an effect of 50% or more. Many of the other results were omitted from the sample, so strong results are more common in it than they were.

In this test the target is Bcl-2-like protein 10 (Homo sapiens) (UniProt Q9HD36). The experiment in a line: Phenotype converters, Bcl-B/TR3 peptide binding displacement, primary biochemical FP (AID 1240).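 Also: 0% = Bcl-B with tracer peptide and DMSO and 100% = tracer peptide lacking Bcl-B.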 Particulars: GST-Bcl-B / FITC-TR3 peptide fluorescence polarization; stronger effect = higher value; compound at 3.75 mg/L.
Bcl-2-like protein 10 (Homo sapiens), sequence (Q9HD36 whole entry, looked up): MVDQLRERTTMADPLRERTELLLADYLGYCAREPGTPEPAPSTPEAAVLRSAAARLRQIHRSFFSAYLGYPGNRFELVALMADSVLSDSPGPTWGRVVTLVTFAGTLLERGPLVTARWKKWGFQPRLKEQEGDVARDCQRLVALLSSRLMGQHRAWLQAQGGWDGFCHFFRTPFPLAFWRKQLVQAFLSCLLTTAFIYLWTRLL
`COC(=O)c1c(C)oc2ccc(OCc3cccc(Br)c3)cc12`: the displacement was determined as 9.3%.
The figure for `COC(=O)C1=CNC=C(C(=O)OC)C1c1cccc(OCc2ccccc2)c1` is 1.2%.
The figure for `O=C(CN1C(=O)c2ccccc2C1=O)Nc1cc(Cl)ccc1C(=O)O` is -6.4%; for `O=C1/C(=C\c2ccc(-c3ccc([N+](=O)[O-])cc3Br)o2)Sc2ccccc21` it is -17.8%.
With `O=C(Nc1ccc(Cl)c(Cl)c1)c1cc([N+](=O)[O-])ccc1N1CCCCC1`, the displacement was 14%.
The figure for `COc1ccc(N2C(=O)NC(=O)/C(=C/c3ccc(-c4ccc(C(=O)O)cc4)o3)C2=O)cc1` is -10.9%; for `CCC1=NN2C(=N)/C(=C/c3ccc(-c4ccc([N+](=O)[O-])cc4Cl)o3)C(=O)N=C2S1` it is 15.1%.
The figure for `COc1ccc(-c2noc(-c3ccc(C)c([N+](=O)[O-])c3)n2)cc1OC` is 54.4%.
The figure for `O=C(Nc1ccc(O)c(-c2nc3ccccc3s2)c1)c1ccc2c(c1)OCCO2` is 82.5%; for `Cc1ccc(N2C(=O)NC(=O)/C(=C/c3cccc(Cl)c3)C2=O)cc1` it is -8.8%.
`Cc1cccc(NC(=O)CN(c2cccc(Cl)c2)S(C)(=O)=O)c1`: the displacement amounted to 3.9%.
As to `COc1ccc(C2=N/C(=C\N(C)C)C(=O)O2)cc1`, the displacement was -9%.
The figure for `Cc1ccc(C)c(S(=O)(=O)Nc2ccc(Cl)cc2)c1` is 9%.
The figure for `O=c1/c(=C/c2ccccn2)sc2nc3ccccc3n12` is 102%; for `Cc1cc(OCC(=O)Nc2cccc(F)c2)cc(C)c1Cl` it is 4.1%; for `Cc1cc(/C=C2/NC(=O)NC2=O)c(C)n1-c1cccc(Cl)c1` it is 10%.
On to `COC(=O)C1=C(C)N=c2s/c(=C\c3ccc(Cl)cc3)c(=O)n2C1c1ccc(OC)c(OC)c1` (configuration not stated), for which the displacement was 9.9%.
Regarding `CCO/C=C1\C(=O)N(CC)c2ccccc21`, the displacement is 19.1%.
Regarding `Cc1c(/C=C2\C(=O)NC(=O)N(c3ccc(Cl)cc3)C2=O)c2ccccc2n1C`, the displacement was 104%.
In the case of `O=c1/c(=C\c2ccccc2OS(=O)(=O)c2ccc3ccccc3c2)sc2nc3ccccc3n12` it was 4.6%.
The figure for `CCCCCCC(=O)Nc1nnc(CC(C)C)s1` is -12.9%; for `O=C(COc1ccc(Cl)cc1)Nc1ccc2c(c1)Cc1ccccc1-2` it is 5.4%; for `CCOC(=O)C1=C(O)/C(=C/c2ccc(Cl)cc2)SC1=Nc1ccc(C)cc1` it is 5.9%.
Take `CC1=C(C#N)c2nc(N)c(C#N)c(C)c2/C1=C\c1cc([N+](=O)[O-])ccc1Cl`: the displacement is 0.6%.
In the case of `CCc1nnc(NC(=O)C2CCCC2)s1`, the displacement is -7.8%.
For the compound `CCc1ccccc1NC(=O)c1c(NC(=O)c2ccccc2)sc2c1CCC2`, the displacement was -15.6%.
For `COc1ccccc1N=Cc1c(O)n(-c2ccccc2Cl)c(=O)[nH]c1=O`, the displacement stood at -6.6%.
